We go through 99 compounds from ChEMBL document CHEMBL1201862, “PubChem BioAssay data set” (2004).

Screen size: about 400,000 compounds; about 2,100 (0.53%) were called active. Inconclusive results (about 14%) are left out. The rule behind the calls is not given here. This excerpt belongs to a sample that is enriched for actives.

Chain of Ataxin-2 (Homo sapiens) (Q99700 whole entry): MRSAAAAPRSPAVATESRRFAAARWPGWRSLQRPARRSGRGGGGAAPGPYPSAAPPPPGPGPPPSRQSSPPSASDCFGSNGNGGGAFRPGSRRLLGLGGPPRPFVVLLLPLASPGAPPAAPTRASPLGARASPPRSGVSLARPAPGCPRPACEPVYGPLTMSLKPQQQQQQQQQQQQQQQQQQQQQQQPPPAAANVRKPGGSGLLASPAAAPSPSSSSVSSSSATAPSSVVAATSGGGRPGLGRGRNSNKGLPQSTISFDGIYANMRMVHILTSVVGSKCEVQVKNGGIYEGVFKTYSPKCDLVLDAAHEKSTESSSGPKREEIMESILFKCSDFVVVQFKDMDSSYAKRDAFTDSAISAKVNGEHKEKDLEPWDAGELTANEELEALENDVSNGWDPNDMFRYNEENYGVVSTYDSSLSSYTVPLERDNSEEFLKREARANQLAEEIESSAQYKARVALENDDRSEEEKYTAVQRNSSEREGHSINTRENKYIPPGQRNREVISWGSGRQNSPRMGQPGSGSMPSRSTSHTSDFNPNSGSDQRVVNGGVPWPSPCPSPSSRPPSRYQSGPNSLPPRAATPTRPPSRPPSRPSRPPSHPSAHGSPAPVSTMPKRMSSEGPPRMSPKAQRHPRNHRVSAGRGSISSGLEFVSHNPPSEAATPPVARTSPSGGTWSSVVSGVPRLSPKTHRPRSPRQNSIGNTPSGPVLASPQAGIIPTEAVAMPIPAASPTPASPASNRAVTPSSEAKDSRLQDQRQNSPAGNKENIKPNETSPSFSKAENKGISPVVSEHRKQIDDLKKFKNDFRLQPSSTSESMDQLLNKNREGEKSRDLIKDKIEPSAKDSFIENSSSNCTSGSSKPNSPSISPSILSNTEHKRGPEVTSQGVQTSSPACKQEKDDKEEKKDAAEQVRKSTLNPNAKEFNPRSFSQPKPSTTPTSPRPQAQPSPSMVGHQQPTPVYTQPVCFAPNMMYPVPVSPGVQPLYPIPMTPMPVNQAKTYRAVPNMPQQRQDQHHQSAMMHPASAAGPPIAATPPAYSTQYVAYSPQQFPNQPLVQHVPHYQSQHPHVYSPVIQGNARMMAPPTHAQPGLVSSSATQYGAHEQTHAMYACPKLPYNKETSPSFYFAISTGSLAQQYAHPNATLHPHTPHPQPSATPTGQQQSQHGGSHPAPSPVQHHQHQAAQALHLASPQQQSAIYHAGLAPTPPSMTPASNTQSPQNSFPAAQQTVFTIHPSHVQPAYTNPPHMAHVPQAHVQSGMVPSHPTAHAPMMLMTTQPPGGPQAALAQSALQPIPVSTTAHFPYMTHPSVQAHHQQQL

This assay has as its target Ataxin-2 (Homo sapiens) (UniProt Q99700). As to the kind of experiment: qHTS for Inhibitors of ATXN expression. In kind it is functional. Background: qHTS replaces the single test concentration by a dilution series.
With `Cc1cccn2c(=O)c3cc(C(=O)O)n(C)c3nc12`, the Potency entry was “inactive”.

On to `CCC(=O)NC(=S)Nc1ccc(S(=O)(=O)NC2CCCCC2)cc1`, for which the Potency entry was “inactive”.

Take `O=CN(c1ccccc1)c1ccc2ccccc2c1`: the Potency entry was “inactive”.

Consider `CCCOc1ccc(/C=N/Nc2cccc([N+](=O)[O-])c2)c(O)c1`, for which the Potency entry is “inactive”.

Consider `Cc1ccccc1-c1ccc(/C=C2/SC(N3CCOCC3)=NC2=O)o1`, for which the Potency result is “inactive”.

For the compound `Cc1ccc(CN2C(=O)C(C)Oc3ccccc32)cc1` (centres undefined), the Potency result was “inactive”.

As to `CN1CCc2c(sc3c2C(=O)NC(/C=C\c2ccccc2)N3)C1` (centres undefined), the Potency result was “inactive”.

On to `CCc1ccc(NC(=O)N(Cc2cn(CC)c3ccccc23)C2CCCCC2)cc1`, for which the Potency is 35.5 µM (active).

For `CCn1nc(-c2ccccc2)c2nc3ccccc3nc21`, the Potency entry was “inactive”.

Consider `CCN(CC)CCNC(=O)c1cc(-c2ccc(Br)s2)nc2ccccc12`, for which the Potency is 39.8 µM (active).

In the case of `COCCC(=O)NCC1Cc2cc(Cl)cc(-c3ccc4[nH]ccc4c3)c2O1` (centres undefined), the Potency entry is “inactive”.

Take `CCCCCC(=O)Nc1ncc2c(n1)CC(c1cccs1)CC2=O` (centres undefined): the Potency result was “inactive”.

With `CCCCNC(=O)C(C)N(CCN(C)C)C(=O)CCCN1C(=O)NC(c2ccc(Cl)cc2)C(C(=O)OCc2ccccc2)=C1C` (centres undefined), the Potency was 25.1 µM (active).

For the compound `COc1ccc(/C=C/C(=O)Nc2ccc(Cl)c(Cl)c2)cc1OC`, the Potency was 31.6 µM (active).

For `Cc1ccc(CNC(=O)c2cccc3c2C(=O)c2ccc(N4CCC(C)CC4)cc2S3(=O)=O)cc1`, the Potency result was “inactive”.

For `Cc1cc(C)c2sc(N(CCCN(C)C)C(=O)c3ccc(S(=O)(=O)N(C)Cc4ccccc4)cc3)nc2c1`, the Potency was 39.8 µM (active).

Regarding `Cc1ccc(CN2C(=O)C(=O)c3cc(Br)cc(C)c32)cc1`, the Potency is 39.8 µM (active).

With `C=Cn1cc[n+](CC(=O)c2ccc(Br)cc2)c1`, the Potency entry was “inactive”.

Consider `O=C(N/N=C1/C(=O)c2cccc3cccc1c23)c1ccc(Cl)cc1`, for which the Potency was 35.5 µM (active).

In the case of `O=C(Nc1nnc(-c2ccccc2)o1)c1ccc(Cl)cc1`, the Potency was 39.8 µM (active).

For the compound `CCCn1nc(NC(=O)C(C)C)c2cc3cc(OC)ccc3nc21`, the Potency entry was “inactive”.

For the compound `O=C1c2cccc3c(O)ccc(c23)C(=O)N1Cc1ccccc1`, the Potency entry is “inactive”.

Turning to `Cc1cccc(-n2nnc(C(=O)N3CCc4ccccc4C3)c2N)c1`, the Potency result was “inactive”.

`CCc1ccc(OCC(=O)NC(N=C(S)Nc2ccc(Cl)cc2)C(Cl)(Cl)Cl)cc1` (centres undefined): the Potency was 39.8 µM (active).

For the compound `COc1ccc(-c2cc(=O)oc3cc(OC(=O)C4CCCCC4)ccc23)cc1`, the Potency entry was “inactive”.

As for `Cc1nn(C(C)C(=O)NCC2CCCO2)c(C)c1[N+](=O)[O-]` (centres undefined), the Potency entry is “inactive”.

Take `COc1ccccc1[C@@H]1C(c2cccc(C)c2)=NN(c2ccccc2)[C@H]1C(=O)N1CCOC1=O`: the Potency entry is “inactive”.

Take `O=[N+]([O-])c1ccc(Nc2nc(N3CCOCC3)nc(N3CCOCC3)n2)cc1`: the Potency entry was “inactive”.

On to `CCOC(=O)Nc1ccc2c3c(cccc13)-c1ccccc1-2`, for which the Potency entry was “inactive”.

Regarding `Cc1cccc(OCC(=O)Nc2ccc3nc(Nc4cccc(Cl)c4)cc(C)c3c2)c1`, the Potency result was “inactive”.

On to `CCOC(=O)N1CCc2[nH]c3ccc(C)cc3c2C1`, for which the Potency entry is “inactive”.

Regarding `CCN(CC)c1ccc(/C=N/NC(=O)c2cccc(S(=O)(=O)N3CCOCC3)c2)c(O)c1`, the Potency entry was “inactive”.

Consider `CSc1cccc(NC(=S)N(CCCN2CCCC2)Cc2cccn2Cc2ccc(Cl)cc2)c1`, for which the Potency was 31.6 µM (active).

Consider `OCCCc1nc2n(n1)C(c1ccccc1)C=C(c1ccc(F)cc1)N2` (centres undefined), for which the Potency entry is “inactive”.

For `COC(=O)c1ccc(-c2sc3nc(N4CCOCC4)c4c(c3c2N)CC(C)(C)OC4)o1`, the Potency result is “inactive”.

As to `CCN(CC)C(=O)COc1ccc(/C=C(\C#N)S(=O)(=O)c2ccccc2)cc1OC`, the Potency entry was “inactive”.

`CC1CN(Cc2cnc(Cl)s2)CC(C)O1` (centres undefined): the Potency entry is “inactive”.

With `COc1cccc(-c2ccc3c(N)c(C(=O)c4ccc(Br)cc4)sc3n2)c1`, the Potency result was “inactive”.

With `Oc1cnnc(Nc2ccc(Nc3ccccc3)cc2)n1`, the Potency result is “inactive”.

Regarding `Nc1cccc2c1C(=O)N(CCOc1ccc(F)cc1)C2=O`, the Potency result was “inactive”.

As to `CCN(CC(=O)NCc1cccs1)S(=O)(=O)c1ccc([N+](=O)[O-])cc1`, the Potency entry was “inactive”.

For `COc1ccccc1-c1sc2ccccc2c1C#Cc1ccc(N(C)C)cc1`, the Potency entry is “inactive”.

As for `Cc1cc(C)n2nc(SCC(=O)Nc3ccc(F)c(F)c3F)nc2n1`, the Potency result is “inactive”.

In the case of `Cc1cc(C)c2c(N)c3ccccc3nc2n1`, the Potency entry was “inactive”.

Turning to `CC(C)(C)C1CCC(CN2C(Nc3ccccc3)=NC[C@@H]2Cc2ccccc2)CC1` (some centres undefined), the Potency was 25.1 µM (active).

Turning to `COC(=O)Cc1cc(=O)oc2c(C)c(O)ccc12`, the Potency entry was “inactive”.

Regarding `COc1cc(/C=C2\C(=N)N3N=C(CC(=O)N4CCCCC4)SC3=NC2=O)cc(OC)c1O`, the Potency result was “inactive”.

Turning to `CCc1cc2c(CN3CCN(CC)CC3)cc(=O)oc2cc1O`, the Potency result was “inactive”.

`O=C(CO)N/N=C/c1c2ccccc2cc2ccccc12`: the Potency result was “inactive”.

As for `COc1ccc(-c2c/c(=N\c3nc(-c4ccccc4)c(C)s3)c3ccccc3o2)cc1O`, the Potency was 31.6 µM (active).

For the compound `Oc1cc(NC2CCCCC2)nc(O)n1`, the Potency result was “inactive”.

For `O=C(Nc1ccccc1)NN(C(=O)CCl)c1ccccc1`, the Potency is 22.4 µM (active).

For `COc1ccc(C2=CC(c3ccc(OC)c(OC)c3)n3nnnc3N2)c(OC)c1` (centres undefined), the Potency result was “inactive”.

Turning to `COC(=O)c1cc(-n2cccc2)ccc1N1CCOCC1`, the Potency entry was “inactive”.

Consider `CC(=O)Oc1ccc2ccc(=O)oc2c1`, for which the Potency result was “inactive”.

Take `O=S(=O)(Nc1ccc(Cl)cc1)c1ccc(N2CCOCC2)c(NC(=S)NC2CC2)c1`: the Potency result was “inactive”.

Take `COc1ccc(NC(=O)c2ccc(-c3ccc(-c4noc(C)n4)cc3C)cc2)cc1N1CCN(C)CC1`: the Potency was 39.8 µM (active).

Turning to `COC(=O)c1ccc2nc(C3CCCCC3)c(CC(C)(C)C)n2c1`, the Potency is 39.8 µM (active).

For the compound `OC(CNCCc1ccc(C(F)(F)F)cc1)COc1ccc2ccccc2c1` (centres undefined), the Potency was 25.1 µM (active).

Consider `Cc1ccc(CSc2nc(-c3ccccc3C)nc3c2Cc2c(CO)cnc(C)c2O3)cc1`, for which the Potency is 28.2 µM (active).

Consider `Cc1nc2c(c(C)nn2-c2ccccc2)c(C)c1C`, for which the Potency result is “inactive”.

Consider `CC1CCN(Cc2c(O)ccc3c2O/C(=C\c2ccco2)C3=O)CC1`, for which the Potency entry is “inactive”.

Consider `CCc1nnc(NC(=O)c2ccc(S(=O)(=O)N(CCOC)CCOC)cc2)s1`, for which the Potency entry is “inactive”.

Consider `NNC(=O)c1oc2ccccc2c1-n1cccc1`, for which the Potency result was “inactive”.

`NC(=O)c1ccc(NC(=O)COC(=O)c2c3c(nc4ccccc24)/C(=C\c2ccc4c(c2)OCO4)CCC3)cc1`: the Potency entry is “inactive”.

`O=C(CCC(=O)N1CCOc2ccc(Cl)cc21)NCCCN1CCC(Cc2ccccc2)CC1`: the Potency is 26.7 µM (active).

On to `CCCc1nc2c(=O)n(C)c(=O)nc-2n(C)n1`, for which the Potency is 8.44 µM (active).

For `CCOc1cc(/C=N/NC(=O)c2ccc3c(c2)OCCO3)cc(Br)c1O`, the Potency entry is “inactive”.

On to `CN(CC(=O)Nc1cccc(Cl)c1)S(=O)(=O)c1ccc2[nH]c3c(c2c1)CCCC3`, for which the Potency was 39.8 µM (active).

Regarding `CC(C)Cn1c(N)c(C(=O)NCCN2CCOCC2)c2nc3ccccc3nc21`, the Potency result is “inactive”.

For `CCN(CC)c1ccc(-n2nc3cc(C)c(NC(=O)c4ccccc4F)cc3n2)cc1`, the Potency result was “inactive”.

In the case of `O=C(Nc1cccc(Cl)c1)Nc1nnc(-c2ccncc2)s1`, the Potency is 12.6 µM (active).

`COc1ccc2nc(N3CCCCC3)c(C#N)cc2c1`: the Potency entry was “inactive”.

Regarding `COc1ccccc1[C@H]1C(c2ccc(F)cc2)=NN(c2ccccc2)[C@@H]1CO`, the Potency entry is “inactive”.

For the compound `CCOc1cc(C(N)=O)cc(Br)c1OCc1ccccc1`, the Potency entry was “inactive”.

For the compound `C/C(=N\NC(=O)COc1ccc([N+](=O)[O-])cc1)c1ccco1`, the Potency entry is “inactive”.

As for `Cc1ccccc1CSc1nnc(-c2cnccn2)n1C`, the Potency entry is “inactive”.

As for `COC(=O)c1cnc(SCc2ccc(Cl)cc2)n1C`, the Potency entry is “inactive”.

As to `COc1ccc(-c2c(C#N)c(N)nc3c2CCC3)cc1`, the Potency result was “inactive”.

For the compound `Cc1c2ccccc2nc2c(F)c(N(C)C)c(F)c(F)c12`, the Potency entry was “inactive”.

Regarding `COc1ccccc1C1CN(c2ccc(F)cc2F)N=C1c1cccs1` (centres undefined), the Potency result was “inactive”.

In the case of `Cc1c(-c2cccc(NC(=O)c3ccco3)c2)nc2ncccn12`, the Potency result is “inactive”.

Take `CCCCOc1ccccc1C1C(C(=O)OC)=CN(CC)C=C1C(=O)OC`: the Potency entry is “inactive”.

As to `COc1ccc(-c2c(C)nn3c(N4CCOCC4)cc(C)nc23)cc1OC`, the Potency entry was “inactive”.

`Cc1c(C)c2cc3c(c(C)c2oc1=O)OCN(CCc1ccccc1)C3`: the Potency entry is “inactive”.

For the compound `O=S(=O)([N-]c1nc2ccccc2nc1-[n+]1ccn(Cc2ccccc2)c1)c1ccc(Br)cc1`, the Potency entry was “inactive”.

In the case of `COCc1cc(N2CCCC2)nc(-c2ccccc2)n1`, the Potency entry was “inactive”.

As for `CC1CCCN(Cc2c(O)ccc3c2O/C(=C\c2ccco2)C3=O)C1` (centres undefined), the Potency result was “inactive”.

In the case of `Cc1cc(O)c(C(C)C)cc1C1(c2cc(C(C)C)c(O)cc2C)OC(=O)c2ccccc21`, the Potency is 31.6 µM (active).

With `Cc1cc(C)c(C(CC(=O)c2cccs2)C(C#N)C#N)c(C)c1` (centres undefined), the Potency was 31.6 µM (active).

With `COc1ccc(-c2c(NC(=O)c3ccco3)n(-c3ccc(C)cc3)nc(C)c2=O)cc1`, the Potency result was “inactive”.

For `CCN(CC)CCCNc1cc(C(F)(F)F)c(C#N)c2nc3ccccc3n12`, the Potency entry was “inactive”.

Take `CN1C=CC(=C[N+](=O)[O-])N(C)C1=O`: the Potency was 17.8 µM (active).

Turning to `COc1ccccc1CNC(=O)CCC1N=C2c3ccccc3N=C(SCc3ccc(C)cc3C)N2C1=O` (centres undefined), the Potency is 17.8 µM (active).

With `COc1ccc(OC)c2sc(N(CCCN(C)C)C(=O)CCS(=O)(=O)c3ccccc3)nc12`, the Potency is 25.1 µM (active).

`CCOc1ccc(C(=O)/C=C/c2cn(CC(O)CN3CCc4ccccc43)c3ccccc23)cc1` (centres undefined): the Potency result was “inactive”.

Take `CCc1cc(=O)oc2c(C)c(O[C@@H]3O[C@H](CO)[C@@H](O)[C@H](O)[C@H]3O)ccc12`: the Potency result is “inactive”.

On to `CCCCc1ccc(-c2csc(/C(C#N)=C\c3ccco3)n2)cc1`, for which the Potency result was “inactive”.

For the compound `COc1ccc(C(CNC(=O)c2ccc(-c3ccccc3Cl)o2)N2CCCC2)cc1` (centres undefined), the Potency is 17.8 µM (active).
